# Laboratory results taken from article PMC7862700, “An all-to-all approach to the identification of sequence-specific readers for epigenetic DNA modifications on cytosine”.
# How the values were obtained:
# Experiment in all cases: DAPPL (digital affinity profiling via proximity ligation, sequencing); 10 mM Tris-HCl pH 7.5, 50 mM NaCl, 1 mM DTT, 4% glycerol, room temperature, 30 min; GST-TFs on glutathione beads, 16-mer random dsDNA library, 0.1% formaldehyde crosslink after washing; high values mean tight binding
# [1] = target: T1, FEV (Homo sapiens, UniProt Q99581 1-238); settings: protein: recombinant; tags: N-terminal GST; dsDNA, one strand shown
# T1 sequence: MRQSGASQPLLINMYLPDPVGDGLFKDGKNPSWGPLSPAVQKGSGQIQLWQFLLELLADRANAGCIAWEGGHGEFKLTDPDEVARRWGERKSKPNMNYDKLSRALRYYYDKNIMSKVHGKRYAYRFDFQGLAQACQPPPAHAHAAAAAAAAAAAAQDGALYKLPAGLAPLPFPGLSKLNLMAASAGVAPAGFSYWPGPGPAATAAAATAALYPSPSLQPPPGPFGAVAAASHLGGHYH
# Outline: (§1)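 Yeast served to express human transcription factors as GST fusions, which were then captured on glutathione beads and labelled with DNA barcodes. Pooled with a tag-only sample, they were incubated with 200 nmole of a 16-mer random double-stranded DNA library for 30 min at room temperature in Tris/NaCl/DTT/glycerol buffer, washed, crosslinked with 0.1% formaldehyde, ligated by proximity, amplified by PCR and sequenced. Dividing each hexamer's read frequency for a factor by its frequency for the tag-only sample gives the binding signal.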
# [2] = target: ETV5 (Homo sapiens, UniProt P41161 1-510); settings: protein: recombinant; tags: N-terminal GST; dsDNA, one strand shown
# Sequence of ETV5 (P41161 whole entry): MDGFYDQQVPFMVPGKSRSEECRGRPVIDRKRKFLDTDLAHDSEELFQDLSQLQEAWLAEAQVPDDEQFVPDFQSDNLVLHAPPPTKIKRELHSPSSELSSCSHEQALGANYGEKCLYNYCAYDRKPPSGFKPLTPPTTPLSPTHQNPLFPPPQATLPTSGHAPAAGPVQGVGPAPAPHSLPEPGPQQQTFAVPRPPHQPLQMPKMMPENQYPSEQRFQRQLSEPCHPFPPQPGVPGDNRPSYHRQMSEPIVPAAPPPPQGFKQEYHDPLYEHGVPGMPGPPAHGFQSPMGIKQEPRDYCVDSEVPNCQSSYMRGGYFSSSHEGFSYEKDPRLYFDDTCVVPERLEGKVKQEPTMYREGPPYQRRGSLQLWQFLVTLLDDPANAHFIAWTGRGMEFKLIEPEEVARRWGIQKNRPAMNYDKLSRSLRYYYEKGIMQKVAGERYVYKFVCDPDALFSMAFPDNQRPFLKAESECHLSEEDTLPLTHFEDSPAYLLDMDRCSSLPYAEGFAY
# Outline: as §1
# [3] = target: HSF1 (Homo sapiens, UniProt Q00613 1-529); settings: protein: recombinant; tags: N-terminal GST; chain copies: 3; dsDNA, one strand shown
# Sequence of HSF1 (Q00613 whole entry): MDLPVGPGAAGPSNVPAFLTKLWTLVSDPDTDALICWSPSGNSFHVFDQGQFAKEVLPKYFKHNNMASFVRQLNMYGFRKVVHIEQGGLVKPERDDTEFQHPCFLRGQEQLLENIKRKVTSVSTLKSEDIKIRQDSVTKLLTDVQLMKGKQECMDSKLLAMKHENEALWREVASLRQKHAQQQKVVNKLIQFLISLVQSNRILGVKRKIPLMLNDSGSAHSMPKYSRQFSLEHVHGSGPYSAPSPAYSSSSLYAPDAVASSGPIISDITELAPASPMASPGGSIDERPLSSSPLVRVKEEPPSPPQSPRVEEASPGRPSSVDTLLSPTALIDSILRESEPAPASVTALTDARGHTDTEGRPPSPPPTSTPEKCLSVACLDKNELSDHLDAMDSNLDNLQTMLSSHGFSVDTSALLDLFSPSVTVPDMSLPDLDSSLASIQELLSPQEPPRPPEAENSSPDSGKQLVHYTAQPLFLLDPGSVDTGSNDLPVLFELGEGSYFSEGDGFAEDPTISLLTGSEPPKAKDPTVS
# Outline: as §1
# [4] = target: T2, SPIC (Homo sapiens, UniProt Q8N5J4 1-248); settings: protein: recombinant; tags: N-terminal GST; dsDNA, one strand shown
# T2 sequence: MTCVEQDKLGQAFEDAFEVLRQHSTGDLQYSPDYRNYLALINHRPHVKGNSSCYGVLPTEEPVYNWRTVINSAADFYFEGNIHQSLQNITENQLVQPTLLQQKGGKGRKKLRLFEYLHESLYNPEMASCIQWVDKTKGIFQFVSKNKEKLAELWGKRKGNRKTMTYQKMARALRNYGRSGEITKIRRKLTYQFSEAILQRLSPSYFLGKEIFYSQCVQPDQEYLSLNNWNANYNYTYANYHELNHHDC
# Outline: as §1
# [5] = target: ELF4 (Homo sapiens, UniProt Q99607 1-663); settings: protein: recombinant; tags: N-terminal GST; dsDNA, one strand shown
# Sequence of ELF4 (Q99607 whole entry): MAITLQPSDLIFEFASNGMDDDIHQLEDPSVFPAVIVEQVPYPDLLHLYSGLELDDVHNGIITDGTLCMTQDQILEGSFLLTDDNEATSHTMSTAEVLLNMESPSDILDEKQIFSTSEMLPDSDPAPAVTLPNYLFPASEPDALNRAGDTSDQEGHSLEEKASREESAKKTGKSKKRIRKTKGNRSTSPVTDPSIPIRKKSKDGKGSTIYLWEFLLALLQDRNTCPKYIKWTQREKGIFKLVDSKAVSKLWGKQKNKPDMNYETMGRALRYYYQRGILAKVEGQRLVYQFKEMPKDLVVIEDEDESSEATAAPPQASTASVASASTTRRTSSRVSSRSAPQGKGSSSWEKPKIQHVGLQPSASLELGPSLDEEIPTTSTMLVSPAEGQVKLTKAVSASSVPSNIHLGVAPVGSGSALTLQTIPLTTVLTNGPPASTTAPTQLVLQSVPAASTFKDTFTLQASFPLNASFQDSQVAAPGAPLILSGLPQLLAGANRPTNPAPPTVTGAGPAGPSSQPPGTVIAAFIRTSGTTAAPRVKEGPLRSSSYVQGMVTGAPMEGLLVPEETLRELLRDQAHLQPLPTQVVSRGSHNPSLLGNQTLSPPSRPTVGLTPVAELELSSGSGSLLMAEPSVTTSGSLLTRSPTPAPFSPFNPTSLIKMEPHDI
# Outline: as §1
# [6] = target: T3, ELK4 (Homo sapiens, UniProt P28324-2 1-405); settings: protein: recombinant; tags: N-terminal GST; dsDNA, one strand shown
# T3 sequence: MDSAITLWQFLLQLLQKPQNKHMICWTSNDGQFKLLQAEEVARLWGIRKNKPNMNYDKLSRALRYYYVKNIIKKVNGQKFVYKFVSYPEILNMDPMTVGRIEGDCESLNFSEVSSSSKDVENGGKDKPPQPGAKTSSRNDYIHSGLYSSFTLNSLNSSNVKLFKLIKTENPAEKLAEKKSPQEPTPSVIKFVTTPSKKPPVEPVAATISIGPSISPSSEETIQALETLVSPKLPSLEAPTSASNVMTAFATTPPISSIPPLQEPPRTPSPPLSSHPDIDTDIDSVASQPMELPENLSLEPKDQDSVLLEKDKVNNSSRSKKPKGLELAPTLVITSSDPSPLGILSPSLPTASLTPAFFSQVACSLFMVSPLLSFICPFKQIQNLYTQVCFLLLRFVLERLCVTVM
# Outline: as §1
# [7] = target: T4, ETV2 (Homo sapiens, UniProt O00321 1-342); settings: protein: recombinant; tags: N-terminal GST; dsDNA, one strand shown
# T4 sequence: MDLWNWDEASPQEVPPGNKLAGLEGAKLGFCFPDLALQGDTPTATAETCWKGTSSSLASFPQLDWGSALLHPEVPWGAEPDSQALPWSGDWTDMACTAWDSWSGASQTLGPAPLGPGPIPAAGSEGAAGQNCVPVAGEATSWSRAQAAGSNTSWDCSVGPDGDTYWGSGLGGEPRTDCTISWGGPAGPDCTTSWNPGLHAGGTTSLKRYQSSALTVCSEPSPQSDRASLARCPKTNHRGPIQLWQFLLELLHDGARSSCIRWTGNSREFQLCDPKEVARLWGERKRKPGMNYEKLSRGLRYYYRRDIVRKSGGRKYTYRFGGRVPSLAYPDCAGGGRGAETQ
# Outline: as §1
# [8] = target: T5, ELF3 (Homo sapiens, UniProt P78545 1-371); settings: protein: recombinant; tags: N-terminal GST; dsDNA, one strand shown
# T5 sequence: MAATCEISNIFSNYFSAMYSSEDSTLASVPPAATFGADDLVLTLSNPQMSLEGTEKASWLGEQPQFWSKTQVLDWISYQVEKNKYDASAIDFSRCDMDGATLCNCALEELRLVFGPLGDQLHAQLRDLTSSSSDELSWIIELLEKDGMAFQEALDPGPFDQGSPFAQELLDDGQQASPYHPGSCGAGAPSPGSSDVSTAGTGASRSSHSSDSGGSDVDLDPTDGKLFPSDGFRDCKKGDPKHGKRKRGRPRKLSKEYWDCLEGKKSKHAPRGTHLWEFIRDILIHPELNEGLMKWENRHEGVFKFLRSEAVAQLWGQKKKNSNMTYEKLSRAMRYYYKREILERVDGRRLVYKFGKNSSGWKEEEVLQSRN
# Outline: as §1
# [9] = target: ETV1 (Homo sapiens, UniProt P50549 1-477); settings: protein: recombinant; tags: N-terminal GST; dsDNA, one strand shown
# Sequence of ETV1 (P50549 whole entry): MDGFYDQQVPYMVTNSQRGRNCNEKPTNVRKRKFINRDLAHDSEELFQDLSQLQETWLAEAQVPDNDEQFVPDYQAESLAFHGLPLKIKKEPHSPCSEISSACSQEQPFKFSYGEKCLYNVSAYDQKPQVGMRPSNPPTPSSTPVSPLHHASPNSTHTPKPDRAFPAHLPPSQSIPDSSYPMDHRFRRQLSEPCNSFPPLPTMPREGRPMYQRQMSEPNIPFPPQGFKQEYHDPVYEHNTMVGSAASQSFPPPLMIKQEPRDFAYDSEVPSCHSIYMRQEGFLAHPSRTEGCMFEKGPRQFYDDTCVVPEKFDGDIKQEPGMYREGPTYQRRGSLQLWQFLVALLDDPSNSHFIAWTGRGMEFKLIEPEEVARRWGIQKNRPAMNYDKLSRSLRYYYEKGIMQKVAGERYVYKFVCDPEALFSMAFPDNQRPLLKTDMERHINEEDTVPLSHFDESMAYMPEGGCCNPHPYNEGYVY
# Outline: as §1
# [10] = target: T6, ERF (Homo sapiens, UniProt P50548 1-548); settings: protein: recombinant; tags: N-terminal GST; dsDNA, one strand shown
# T6 sequence: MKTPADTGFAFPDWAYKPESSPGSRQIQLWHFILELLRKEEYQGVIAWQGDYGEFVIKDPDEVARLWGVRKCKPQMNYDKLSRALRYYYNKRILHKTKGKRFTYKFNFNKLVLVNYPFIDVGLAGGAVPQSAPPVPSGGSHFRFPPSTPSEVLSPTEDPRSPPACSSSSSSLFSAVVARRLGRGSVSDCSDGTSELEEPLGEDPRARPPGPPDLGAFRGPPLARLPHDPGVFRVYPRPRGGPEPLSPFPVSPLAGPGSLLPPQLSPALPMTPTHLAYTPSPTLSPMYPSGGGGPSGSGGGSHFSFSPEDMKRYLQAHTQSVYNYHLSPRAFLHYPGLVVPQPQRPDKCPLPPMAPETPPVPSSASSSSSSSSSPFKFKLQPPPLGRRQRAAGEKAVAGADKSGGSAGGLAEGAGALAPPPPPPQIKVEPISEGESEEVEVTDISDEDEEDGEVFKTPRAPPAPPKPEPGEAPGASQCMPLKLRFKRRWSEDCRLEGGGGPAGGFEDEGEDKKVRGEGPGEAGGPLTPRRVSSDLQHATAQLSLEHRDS
# Outline: as §1
# [11] = target: T7, ETV3L (Homo sapiens, UniProt Q6ZN32 1-361); settings: protein: recombinant; tags: N-terminal GST; dsDNA, one strand shown
# T7 sequence: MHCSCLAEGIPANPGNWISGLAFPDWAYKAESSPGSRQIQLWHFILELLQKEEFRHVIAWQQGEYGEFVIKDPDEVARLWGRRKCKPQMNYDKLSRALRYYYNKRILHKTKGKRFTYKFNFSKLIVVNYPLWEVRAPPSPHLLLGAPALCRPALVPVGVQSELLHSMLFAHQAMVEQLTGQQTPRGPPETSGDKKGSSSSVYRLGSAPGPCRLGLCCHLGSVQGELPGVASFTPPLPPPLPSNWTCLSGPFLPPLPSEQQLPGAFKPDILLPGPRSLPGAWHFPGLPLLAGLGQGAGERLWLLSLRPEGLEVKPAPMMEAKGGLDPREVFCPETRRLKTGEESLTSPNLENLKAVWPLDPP
# Outline: as §1
# [12] = target: T8, ETS2 (Homo sapiens, UniProt P15036 1-469); settings: protein: recombinant; tags: N-terminal GST; dsDNA, one strand shown
# T8 sequence: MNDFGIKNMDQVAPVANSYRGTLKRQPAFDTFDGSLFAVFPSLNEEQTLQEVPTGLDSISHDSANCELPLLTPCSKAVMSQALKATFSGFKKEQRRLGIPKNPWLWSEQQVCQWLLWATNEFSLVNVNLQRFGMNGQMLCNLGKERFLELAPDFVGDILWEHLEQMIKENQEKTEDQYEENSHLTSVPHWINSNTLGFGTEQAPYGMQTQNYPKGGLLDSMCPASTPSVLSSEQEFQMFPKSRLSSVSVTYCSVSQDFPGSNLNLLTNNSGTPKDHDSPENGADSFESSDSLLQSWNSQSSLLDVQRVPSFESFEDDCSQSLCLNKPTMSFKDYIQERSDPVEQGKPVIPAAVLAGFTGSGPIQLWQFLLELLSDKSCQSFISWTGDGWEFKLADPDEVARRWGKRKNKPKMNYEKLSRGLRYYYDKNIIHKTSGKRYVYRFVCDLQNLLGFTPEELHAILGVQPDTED
# Outline: as §1
# [13] = target: T9, ETV7 (Homo sapiens, UniProt Q9Y603 1-341); settings: protein: recombinant; tags: N-terminal GST; dsDNA, one strand shown
# T9 sequence: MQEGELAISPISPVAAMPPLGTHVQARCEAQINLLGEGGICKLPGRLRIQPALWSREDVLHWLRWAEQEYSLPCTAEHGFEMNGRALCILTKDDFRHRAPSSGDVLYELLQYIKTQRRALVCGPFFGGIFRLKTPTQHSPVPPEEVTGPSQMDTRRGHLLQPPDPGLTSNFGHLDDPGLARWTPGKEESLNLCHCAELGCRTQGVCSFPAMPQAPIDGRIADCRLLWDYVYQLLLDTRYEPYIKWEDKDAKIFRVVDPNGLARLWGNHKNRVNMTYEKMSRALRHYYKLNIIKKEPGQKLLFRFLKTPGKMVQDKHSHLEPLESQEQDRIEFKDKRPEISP
# Outline: as §1
# [14] = target: T10, ELF5 (Homo sapiens, UniProt Q9UKW6-2 1-255); settings: protein: recombinant; tags: N-terminal GST; dsDNA, one strand shown
# T10 sequence: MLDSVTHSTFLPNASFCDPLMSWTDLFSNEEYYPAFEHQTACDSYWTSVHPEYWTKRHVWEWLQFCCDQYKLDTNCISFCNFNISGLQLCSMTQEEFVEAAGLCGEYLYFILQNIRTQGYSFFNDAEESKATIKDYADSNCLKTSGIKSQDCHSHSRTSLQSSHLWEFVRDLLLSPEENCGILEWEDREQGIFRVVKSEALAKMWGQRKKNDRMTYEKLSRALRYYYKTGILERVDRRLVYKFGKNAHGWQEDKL
# Outline: as §1
# [15] = target: T11, ETV3 (Homo sapiens, UniProt P41162-2 1-143); settings: protein: recombinant; tags: N-terminal GST; dsDNA, one strand shown
# T11 sequence: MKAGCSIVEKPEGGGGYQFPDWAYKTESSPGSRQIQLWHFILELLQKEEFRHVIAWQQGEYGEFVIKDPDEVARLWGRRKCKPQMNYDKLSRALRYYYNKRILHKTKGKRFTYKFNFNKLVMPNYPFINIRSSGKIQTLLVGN
# Outline: as §1
# [16] = target: ETV6 (Homo sapiens, UniProt P41212 1-452); settings: protein: recombinant; tags: N-terminal GST; dsDNA, one strand shown
# Sequence of ETV6 (P41212 whole entry): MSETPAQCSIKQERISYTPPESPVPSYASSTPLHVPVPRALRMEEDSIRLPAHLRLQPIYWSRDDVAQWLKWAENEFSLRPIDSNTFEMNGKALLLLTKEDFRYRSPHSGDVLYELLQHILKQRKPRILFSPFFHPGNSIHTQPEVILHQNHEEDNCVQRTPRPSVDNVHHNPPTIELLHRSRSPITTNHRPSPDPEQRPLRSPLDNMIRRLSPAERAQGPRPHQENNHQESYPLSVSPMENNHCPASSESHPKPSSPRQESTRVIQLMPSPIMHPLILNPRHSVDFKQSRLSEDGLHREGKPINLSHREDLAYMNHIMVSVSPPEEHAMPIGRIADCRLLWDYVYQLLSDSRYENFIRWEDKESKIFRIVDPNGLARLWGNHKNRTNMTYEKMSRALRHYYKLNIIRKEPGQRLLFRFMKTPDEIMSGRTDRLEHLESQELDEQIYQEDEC
# Outline: as §1
sequence,measurement,setting,value
ACTCGC,binding signal,[1],"1.14 fold enrichment (6-mer frequency, TF over GST control)"
same,binding signal,[2],"1.15 fold enrichment (6-mer frequency, TF over GST control)"
same,binding signal,[3],"1.1 fold enrichment (6-mer frequency, TF over GST control)"
same,binding signal,[4],"1.2 fold enrichment (6-mer frequency, TF over GST control)"
same,binding signal,[5],"1.1 fold enrichment (6-mer frequency, TF over GST control)"
same,binding signal,[6],"1.14 fold enrichment (6-mer frequency, TF over GST control)"
same,binding signal,[7],"1.12 fold enrichment (6-mer frequency, TF over GST control)"
same,binding signal,[8],"1.21 fold enrichment (6-mer frequency, TF over GST control)"
same,binding signal,[9],"1.15 fold enrichment (6-mer frequency, TF over GST control)"
same,binding signal,[10],"1.17 fold enrichment (6-mer frequency, TF over GST control)"
same,binding signal,[11],"1.08 fold enrichment (6-mer frequency, TF over GST control)"
same,binding signal,[12],"1.14 fold enrichment (6-mer frequency, TF over GST control)"
same,binding signal,[13],"1.09 fold enrichment (6-mer frequency, TF over GST control)"
same,binding signal,[14],"1.08 fold enrichment (6-mer frequency, TF over GST control)"
same,binding signal,[15],"1.08 fold enrichment (6-mer frequency, TF over GST control)"
same,binding signal,[16],"1.25 fold enrichment (6-mer frequency, TF over GST control)"
